Data from PubChem BioAssay AID1376 (SRMLSC, 2008).
In all, about 220,000 compounds went through this assay and about 530 (0.24%) were called active. This is one part of a sample in which actives are shown more often than they occur. Cut-off read from the data, not from the text of the source: active = inhibition above about 13%; inconclusive = no clear call, values can overlap the other calls; inactive = below that. Potency and affinity values are given separately.

Molecular target: Bifunctional protein GlmU (Mycobacterium tuberculosis (strain ATCC 25618 / H37Rv)) (UniProt P9WMN3)
Sequence (P9WMN3 whole entry, looked up): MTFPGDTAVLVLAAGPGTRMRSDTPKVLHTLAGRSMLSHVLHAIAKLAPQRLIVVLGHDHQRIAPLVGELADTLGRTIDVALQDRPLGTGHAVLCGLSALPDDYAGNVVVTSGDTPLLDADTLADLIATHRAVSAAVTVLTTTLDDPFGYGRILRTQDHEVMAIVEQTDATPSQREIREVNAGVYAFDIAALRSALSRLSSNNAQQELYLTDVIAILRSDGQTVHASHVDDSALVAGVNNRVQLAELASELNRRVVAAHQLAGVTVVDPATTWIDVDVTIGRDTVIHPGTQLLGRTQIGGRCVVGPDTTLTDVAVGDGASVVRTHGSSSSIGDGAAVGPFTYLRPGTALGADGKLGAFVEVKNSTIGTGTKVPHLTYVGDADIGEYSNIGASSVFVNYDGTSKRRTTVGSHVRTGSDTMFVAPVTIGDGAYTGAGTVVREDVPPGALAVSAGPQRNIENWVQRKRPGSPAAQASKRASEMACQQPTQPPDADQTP
Experiment: inhibition of mycobacterial GlmU enzyme – biochemical, glucosamine-1-phosphate acetyltransferase (AID 1376);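 note: 0% = complete reaction with vehicle and 100% = reaction without substrate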
Details: M. tuberculosis GlmU acetyltransferase enzyme assay; hits give high values;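 tested at 30 µM in the primary screen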

Row | SMILES | inhibition
1 | COc1ccc(/C=N/n2c(-c3cc(C)[nH]n3)n[nH]c2=S)cc1OC | 5.27% (inactive)
2 | COc1ccccc1N1C(=N)S/C(=C\c2ccc(-c3ccccc3C(=O)O)o2)C1=O | 8.5% (inactive)
3 | Cc1ccccc1NC(=O)CS(=O)(=O)c1cn(CC(=O)N2CCOCC2)c2ccccc12 | -2.25% (inactive)
4 | O=c1c(C(c2ccccc2)c2c(O)nc3n(c2=O)CCS3)c(O)nc2n1CCS2 | 3.94% (inactive)
5 | COc1ccc(NCC(=O)Nc2ccccc2C#N)cc1Cl | 16.5% (active)
6 | CN(C)CC(C)(C)CN=Cc1c(O)[nH]c2ccccc12 | -4.17% (inactive)
7 | CCCCNC(=O)Oc1c(Br)cc2sc(=O)oc2c1Br | 13.8% (active)
8 | OCCN1CCN(C(c2cccs2)c2ccc3cccnc3c2O)CC1 (stereo not drawn) | 17.8% (active)
9 | CC(=O)Nc1ccc(C(=O)NNC(=O)c2cc([N+](=O)[O-])cc([N+](=O)[O-])c2)cc1 | 2.49% (inactive)
10 | O=C(Nc1ncc(Cc2cccc(C(F)(F)F)c2)s1)c1ccc(-c2cccc([N+](=O)[O-])c2)o1 | -6.86% (inactive)
11 | Cc1c(-c2ccco2)[n+](=O)c2c(n1[O-])CCC2 | 14.9% (active)
12 | O=C(O)c1cc(-c2ccccc2)nc2nc(N3CCCCC3)sc12 | -4.63% (inactive)
13 | CCNC(=O)CCS(=O)(=O)c1ccc2ccccc2c1 | 5.84% (inactive)
14 | CC1CCC(NC(=O)c2ccc(/C=C3\Oc4ccccc4N(C)C3=O)cc2)CC1 (stereo not drawn) | -2.49% (inactive)
15 | O=C(O)C(c1ccccc1)C1(O)CCCC1 (stereo not drawn) | 13.3% (active)
16 | CCn1c2ccccc2c2cc(/C=N/n3cn[nH]c3=S)ccc21 | 13% (active)
17 | CCN(CC)c1ccc(/C=N/N2CCN(Cc3ccccc3Cl)CC2)c(O)c1 | 14.1% (active)
18 | CC1=CC(C)(C)N(C)C(=O)N1c1ccc(Cl)cc1 | -0.04% (inactive)
19 | O=C(COc1ccc(S(=O)(=O)NC2CCCCC2)cc1)N1CCN(c2ccc(F)cc2)CC1 | -2.74% (inactive)
20 | CCOc1ccc(/C=C(\C#N)C(=O)Nc2cccnc2)cc1 | -3.21% (inactive)
21 | O=C(Nc1ccc(Cl)cc1)Nc1ccccc1C(=O)O | -1.73% (inactive)
22 | OCCN1CCN(c2ncnc3sc(-c4ccccc4)cc23)CC1 | 0.73% (inactive)
23 | O=C(CSC1CN(C(c2ccccc2)c2ccccc2)C1)N/N=C/c1ccccc1 | 1.05% (inactive)
24 | CCc1ccc(-n2c(SCC(=O)N3CCC(C(=O)O)CC3)nnc2-c2ccncc2)cc1 | 14.8% (active)
25 | Cc1cc(C)c2c(=O)n(CC(=O)Nc3ccc(Br)c(C)c3)sc2n1 | -1.95% (inactive)
26 | COC(=O)CC1C(=O)NCCN1C(=O)CSc1nnnn1-c1ccc(OC)cc1 (stereo not drawn) | -2.52% (inactive)

Row | SMILES | inhibition
27 | Cn1c(COc2ccccc2)nnc1SCC(=O)Nc1ccc(S(N)(=O)=O)cc1 | 1.92% (inactive)
28 | CCOc1ccc(NC(=O)Nc2cc(C(C)C)ccc2C)cc1 | 14.6% (active)
29 | O=C1NC(=O)N(c2cccc(Cl)c2)C(=O)/C1=C\c1ccc(Sc2nc3ccccc3[nH]2)o1 | 22.4% (inactive)
30 | Cc1ccc(-c2nc(SCC(=O)NCC3CCCO3)c(-c3ccc(C)cc3)[nH]2)cc1 (stereo not drawn) | -0.94% (inactive)
31 | COc1ccc(NCC(=O)Nc2ccc(C#N)cc2)cc1Cl | 1.17% (inactive)
32 | OC(COc1ccc(Br)cc1)CN1CCOCC1 (stereo not drawn) | -1.6% (inactive)
33 | O=C(c1coc(=O)c(Br)c1)N1CCCc2ccccc21 | -0.3% (inactive)
34 | NC(=O)CSc1nc(-c2ccccc2)nc2c1CCCC2 | -3.87% (inactive)
35 | N#Cc1c(-c2ccccc2)nc(SCC(=O)Nc2ccccc2)[nH]c1=O | 3.28% (inactive)
36 | Cc1c(Cl)cccc1-n1c(SCC(=O)N2CCC(C(=O)O)CC2)nnc1-c1ccncc1 | -2.06% (inactive)
37 | O=C(NC12CC3CC(CC(C3)C1)C2)c1cncc(O)c1 | 14.9% (active)
38 | Cc1ccc(C)c(S(=O)(=O)NCCOC(=O)Nc2sc(=S)n(C)c2C)c1 | 6.71% (inactive)
39 | O=C(NCCCN1CCOCC1)c1sc2cc([N+](=O)[O-])ccc2c1Cl | 12.9% (active)
40 | Cc1c2cc(O)c(=O)cc-2oc2cc(O)c(O)cc12 | 27.1% (active)
41 | COc1cccc(NC(=O)C(Sc2nnc(Nc3ccccc3C)s2)c2ccccc2)c1 (stereo not drawn) | -3.98% (inactive)
42 | COC(=O)C1(CO)NC(c2cccs2)C2C(=O)N(c3ccccc3)C(=O)C21 (stereo not drawn) | -2.08% (inactive)
43 | O=c1oc2ccccc2c2oc3cc(O)c(O)cc3c12 | 2.91% (inactive)
44 | CCOC(=O)CN1C(=O)S/C(=C/c2ccc(O)c([N+](=O)[O-])c2)C1=O | 6.11% (inactive)
45 | O=C(O)c1cccc(N/N=C/c2ccc(-c3ccccc3)cc2)c1 | -0.74% (inactive)
46 | Cc1cc(C)nc(Sc2ccc(/C=C(\C#N)C(N)=O)o2)n1 | 3.14% (inactive)
47 | CNCc1nc2ccccc2[nH]1 | 2.1% (inactive)
48 | COc1cc(CNCCN(C)C)c(Br)cc1OCC(=O)NCc1ccccc1 | -1.96% (inactive)
49 | COC(=O)c1ccc(OCC(=O)c2ccccc2)cc1 | 2.96% (inactive)
50 | CN(C)c1cc(Nc2ccc(O)cc2)c([N+](=O)[O-])c2nonc12 | 0.57% (inactive)
51 | O=c1/c(=C/c2ccc(O)c([N+](=O)[O-])c2)sc2nc3ccccc3n12 | 8.42% (inactive)
52 | Cc1cccc(C)c1-n1cccc1/C=C1\SC(=S)N(c2cccc(C(=O)O)c2)C1=O | -2.25% (inactive)

Row | SMILES | inhibition
53 | Cc1c(Nc2cc(N3CCOCC3)c3nonc3c2[N+](=O)[O-])c(=O)n(-c2ccccc2)n1C | -3.88% (inactive)
54 | O=S(=O)(Nn1c(O)c(C=C2N=c3ccccc3=N2)sc1=S)c1ccccc1 | 7.14% (inactive)
55 | O=C1NC(=S)N(Cc2ccco2)C(=O)/C1=C\c1cccs1 | 96% (active)
56 | O=C(CSc1ccc(-c2ccccn2)nn1)NC1CCCCC1 | -1.08% (inactive)
57 | Cc1ccc([N+](=O)[O-])cc1S(=O)(=O)Nc1ccccn1 | 12.5% (inactive)
58 | Cc1cccc(CSc2nnc(-c3ccccn3)n2N)c1 | 1.5% (inactive)
59 | CCOC(=O)c1cnc(-n2nc(C)cc2C)nc1Oc1ccc(C#N)cc1 | 13.1% (active)
60 | CCN(CCNC(=O)Cn1cc2c(n1)CCCC2)c1ccccc1 | -0.86% (inactive)
61 | Cc1cc(SCC(=O)N(C)CC(=O)Nc2ccc(F)cc2)nc2ccccc12 | 13.3% (active)
62 | Cc1ccccc1CSc1nnc(-c2cnccn2)n1C | 4.71% (inactive)
63 | CCn1c2ccccc2c2cc(/C=N/n3cnnc3)ccc21 | 6.56% (inactive)
64 | Cc1cc(C(=O)O)ccc1-c1ccc(/C=C2\NC(=O)N(Cc3ccc(F)cc3)C2=O)o1 | 13.9% (active)
65 | CCN(CC)C(=O)CSc1nc2ccccc2c(=O)n1CC | -0.44% (inactive)
66 | Cc1ccc(OCC(=O)N2CCOCC2)c([N+](=O)[O-])n1 | -0.37% (inactive)
67 | CN1CCN(CC(=O)Nc2sc3c(c2C#N)CCC(C(C)(C)C)C3)CC1 (stereo not drawn) | 2.19% (inactive)
68 | CC(=O)Nc1ccc(S(=O)(=O)N(C)c2ccccc2)cc1 | -1.32% (inactive)
69 | CC(C)N(Cc1ccccc1)C(=O)Cn1c(=O)cnc2ccccc21 | -0.29% (inactive)
70 | COc1ccc(/C=N\NC(=O)c2cccc([N+](=O)[O-])c2)cc1Cn1cc([N+](=O)[O-])cn1 | -3.48% (inactive)
71 | O=C(O)C1CCCCC1C(=O)Nc1ccccc1F (stereo not drawn) | 13.6% (active)
72 | COc1ccc2cc3cc(C(=O)NCCN4CCc5ccccc5C4)sc3nc2c1 | 4.04% (inactive)
73 | Cc1ccc(N=C2NC(=O)/C(=C/C=C/c3ccco3)S2)cc1 | 4.9% (inactive)
74 | Cn1c(-c2ccc(Br)cc2)cnc1NCc1cccnc1 | -2.36% (inactive)
75 | Nc1ncnc2c1ncn2[C@@H]1O[C@H](CO)[C@@H](O)[C@H]1O | -4.56% (inactive)
76 | COc1ccc(NCN2C(=O)C3C4C=CC(C4)C3C2=O)cc1 (stereo not drawn) | 0.26% (inactive)
77 | COC(=O)c1ccccc1NC(=O)CCS(=O)(=O)c1ccc(Br)s1 | 6.53% (inactive)
78 | O=C1[C@H]2[C@H](C=CC[C@H]2C(=O)N2CCN(c3ccccc3)CC2)CCN1Cc1ccc(Cl)c(Cl)c1 | 0.58% (inactive)

Row | SMILES | inhibition
79 | O=C1/C(=C/c2cccs2)SC(=S)N1NS(=O)(=O)c1ccccc1 | 11.6% (inactive)
80 | CCn1c(-c2ccc(N(C)C)cc2)nc2ccccc21 | 13.3% (active)
81 | Cn1cnc([N+](=O)[O-])c1Cl | 2.48% (inactive)
82 | CC(C)(CN1CCN(c2ccccc2)CC1)NS(=O)(=O)c1ccccc1 | -4.3% (inactive)
83 | N/C(=N\N=C\c1ccc(O)cc1O)N[N+](=O)[O-] | 1.33% (inactive)
84 | Cc1nn(-c2cccc(C(F)(F)F)c2)c(Cl)c1/C=N/Nc1cccc(C(=O)O)c1 | -2.39% (inactive)
85 | CCN(CC)S(=O)(=O)c1ccc(NC(=O)COC(=O)c2ccc(-n3nc(C)cc3C)cc2)cc1 | 2.95% (inactive)
86 | CCc1c(O)nc(SCC(=O)NCc2ccco2)[nH]c1=O | -0.2% (inactive)
87 | Nc1n[nH]c(C2CCCCC2)n1 | -2.96% (inactive)
88 | Cn1nc(-c2ccccc2)c(C(=O)NC(C(=O)O)c2ccccc2)c1Cl (stereo not drawn) | 1.91% (inactive)
89 | OC(CNCc1ccc2c(c1)OCO2)COc1ccc(F)cc1 (stereo not drawn) | -6.96% (inactive)
90 | COC(=O)c1oc2c(c1C)C1(CCC2)SCCS1 | -1.66% (inactive)
91 | CCC(=NC(C)c1ccccc1)c1c(O)n(C)c(=O)n(C)c1=O (stereo not drawn) | -3.09% (inactive)
92 | Cc1nnc(SCC(=O)N(C)CC(=O)Nc2ccc(F)cc2)n1Cc1ccccc1 | -4.08% (inactive)
93 | Clc1ccc(Cn2nc(-c3ccccc3)nc2-c2ccccc2)cc1 | 7.14% (inactive)
94 | Cc1noc(C)c1C(=O)N1CCc2ccccc21 | 12.9% (active)
95 | Clc1nssc1=Nc1ccc(Br)cc1 | 18% (inactive)
96 | COc1ccc(OCc2cccc(C(=O)O)c2)cc1 | -3.31% (inactive)
97 | CN1CCN(CCOc2ccc(Cl)c(Cl)c2)CC1 | -3.6% (inactive)
98 | Cc1ccccc1NC(=O)Nc1cc(-c2ccccc2)nn1C | -3.02% (inactive)
99 | O=C(N/N=C/c1ccc(-c2ccc([N+](=O)[O-])cc2)o1)c1cccnc1 | 7.58% (inactive)
100 | CCP(=O)(c1ccccc1)C(C)(C)O (stereo not drawn) | 4.81% (inactive)
101 | O=C1NC(=S)S/C1=C\c1ccc(SCc2ccccc2)o1 | 68.3% (active)
102 | CC(=O)Oc1ccccc1N(C(C)=O)S(=O)(=O)c1cccc([N+](=O)[O-])c1 | 2.75% (inactive)
103 | Nc1c(C(=O)Nc2ccccc2)sc2nc3c(c(-c4ccco4)c12)CCC3 | -1.21% (inactive)
